Data: the supplement of paper PMC8285479
Counter-ions that a name gives are not always drawn. ± gives the standard deviation of the averaged measurements. Whole data set: some 1,900 compounds, median “normalised cell viability (NPI; 0 = phenylarsine oxide control, 1 = DMSO control)” near 1, cut for the lowest 2% near 0.039. Shown is part of a subset that was picked to be rich in the lowest values.

Tested on: NCI-H1944
Experiment: normalised cell viability (NPI; 0 = phenylarsine oxide control, 1 = DMSO control) (fraction of DMSO control); NCI-H1944 is a non-small cell lung cancer line; higher = more viable cells (less compound toxicity)
Details: 6 days
[1] = glucocorticoid arm: hydrocortisone 2.75 uM co-treatment, compound 1 µM
[2] = glucocorticoid arm: hydrocortisone 2.75 uM co-treatment, compound 5 µM
[3] = glucocorticoid arm: hydrocortisone 2.75 uM pre-treated 2 days and continued, compound 1 µM
[4] = glucocorticoid arm: hydrocortisone 2.75 uM pre-treated 2 days and continued, compound 5 µM
[5] = glucocorticoid arm: vehicle, compound 1 µM
[6] = glucocorticoid arm: vehicle, compound 5 µM
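Also: CTB read-out in 384-well plates, triplicate wells, NPI normalised per plate against 1 µM phenylarsine oxide (0) and 0.1% DMSO (1) controls.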

SMILES	normalised cell viability [1]	normalised cell viability [2]	normalised cell viability [3]	normalised cell viability [4]	normalised cell viability [5]	normalised cell viability [6]
CN[C@@H]1C[C@H]2O[C@@](C)([C@@H]1OC)n1c3ccccc3c3c4c(c5c6ccccc6n2c5c31)C(=O)NC4 [Staurosporine]	0.0825 ± 0.0098	0.0186 ± 0.003	0.246 ± 0.01	0.0923 ± 0.017	0.0216 ± 0.0022	0.00445 ± 0.0013
C[C@@H](N)Cc1cnc[nH]1 [Histamine, R(-)-alpha-methyl-, dihydrochloride]	0.997 ± 0.0027	0.997 ± 0.011	1	0.994 ± 0.014	0.9917 ± 0.0045	0.9963 ± 0.0032
NC(CP(=O)(O)O)C(=O)O (racemic) [(±)-2-Amino-3-phosphonopropionic acid]	0.993 ± 0.0066	0.9903 ± 0.0093	1.005 ± 0.0087	1 ± 0.013	0.9877 ± 0.0049	0.998 ± 0.013
CCc1c(C(=O)OC)ncc2[nH]c3cc(OC)c(OC)cc3c12 [Methyl 6,7-dimethoxy-4-ethyl-beta-carboline-3-carboxylate]	1.01 ± 0.016	1.023 ± 0.0058	1.01 ± 0.01	1.03 ± 0.01	0.9997 ± 0.0091	1.003 ± 0.0058
COc1cc(CC(C)N)c(OC)cc1I (racemic) [(±)-DOI hydrochloride]	1.01 ± 0.01	0.983 ± 0.023	0.998 ± 0.013	1.02 ± 0.01	0.998 ± 0.0035	0.994 ± 0.004
Oc1ncc(N(CCCl)CCCl)c(O)n1 [Uracil mustard]	0.972 ± 0.007	1.06 ± 0.011	1.043 ± 0.0058	1.033 ± 0.0058	0.244 ± 0.021	1.01 ± 0.011
C[C@@]12C(=O)OC(=O)[C@]1(C)[C@H]1CC[C@@H]2O1 [Cantharidin]	0.9967 ± 0.0035	0.00641 ± 0.0033	1.05 ± 0.021	0.12 ± 0.057	0.9873 ± 0.0032	0.00459 ± 0.0027
CN(N=O)c1ccc(O)c(O)c1 [Me-3,4-dephostatin]	1.017 ± 0.0058	1.01 ± 0.017	1.007 ± 0.0058	1.05 ± 0.086	1.01 ± 0.011	1.02 ± 0.01
CCCN1CCC[C@@H](c2cccc(C#N)c2)C1 [S(-)-DS 121 hydrochloride]	1.017 ± 0.0058	0.972 ± 0.034	1.01 ± 0.01	0.985 ± 0.033	1.02	1.04 ± 0.047
NCc1cc(O)no1 [Muscimol hydrobromide]	1.006 ± 0.0069	0.993 ± 0.015	1.01 ± 0.013	0.992 ± 0.031	1.01	1.003 ± 0.0061
CCCN1CCC[C@@H]2Cc3n[nH]cc3C[C@H]21 (racemic) [(±)-Quinpirole dihydrochloride]	1.013 ± 0.0058	1.01 ± 0.036	0.893 ± 0.19	1.03 ± 0.01	1.013 ± 0.0058	1.01 ± 0.011
CCCN1CCC[C@@H]2Cc3n[nH]cc3C[C@H]21 [(-)-Quinpirole hydrochloride]	0.982 ± 0.006	0.992 ± 0.018	0.867 ± 0.22	1.01 ± 0.016	0.985 ± 0.0087	0.9927 ± 0.0045
CCN(CCCl)CCOC(C)=O [Acetylethylcholine mustard hydrochloride]	1.01 ± 0.015	1.02 ± 0.034	1.01 ± 0.013	1.11 ± 0.061	0.995 ± 0.0046	1.01 ± 0.015
N.N.[Cl][Pt][Cl] [Cisplatin]	–	–	1.01	–	–	–
Cn1c(CCCC(=O)O)nc2cc(N(CCCl)CCCl)ccc21 [bendamustine hydrochloride]	1.02 ± 0.011	0.348 ± 0.02	1.007 ± 0.0058	0.7867 ± 0.0031	0.9937 ± 0.006	0.0218 ± 0.0032
O=[N+]([O-])c1ccc(O[C@@H]2O[C@H](CO)[C@@H](O)[C@H](O)[C@H]2F)c([N+](=O)[O-])c1 [2,4-Dinitrophenyl 2-fluoro-2-deoxy-beta-D-glucopyranoside]	0.9917 ± 0.004	0.989 ± 0.02	0.991 ± 0.023	0.974 ± 0.03	0.9807 ± 0.0021	0.9817 ± 0.0064
Cc1o[nH]c(=O)c1CC(N)C(=O)O (racemic) [(±)-AMPA hydrobromide]	0.995 ± 0.016	0.983 ± 0.016	0.999 ± 0.0095	0.994 ± 0.025	0.982 ± 0.0027	0.98 ± 0.007
CC(N)c1cccc(Cl)c1Cl (racemic) [(±)-2,3-Dichloro-alpha-methylbenzylamine hydrochloride]	1.006 ± 0.0075	1.02 ± 0.011	1.003 ± 0.0064	1.013 ± 0.0058	0.9993 ± 0.0097	1.001 ± 0.0081
CCCCN1[C@@H]2CC[C@H]1CC(OC(c1ccc(F)cc1)c1ccc(F)cc1)C2 (some centres undefined) [JHW 007 hydrochloride]	0.969 ± 0.017	0.629 ± 0.055	0.987 ± 0.011	0.969 ± 0.011	0.993 ± 0.003	0.228 ± 0.12
CC(N)C(O)c1ccc(O)c(O)c1 (single isomer, unassigned; (-)) [(-)-alpha-Methylnorepinephrine]	1.01 ± 0.012	0.971 ± 0.044	0.995 ± 0.013	0.958 ± 0.034	0.9967 ± 0.0058	0.9977 ± 0.0032
C/C=C(/C)C(=O)O[C@H]1C(C)=C2[C@H]([C@@H]1OC(=O)CCCCCCC)[C@@](C)(OC(C)=O)C[C@H](OC(=O)CCC)[C@@]1(O)[C@H]2OC(=O)[C@@]1(C)O [Thapsigargin]	0.0778 ± 0.015	0.0411 ± 0.016	0.215 ± 0.062	0.101 ± 0.029	0.0393 ± 0.014	0.00585 ± 0.0031
Clc1ccc(N2CC3CCC(C2)N3)nn1	1.003 ± 0.0064	0.979 ± 0.012	0.9903 ± 0.0074	0.9827 ± 0.004	0.9863 ± 0.0075	0.9843 ± 0.0086
C[C@@H]1O[C@@H](O[C@H]2C[C@@H](O)[C@]3(CO)[C@H]4[C@H](O)C[C@]5(C)[C@@H]([C@@H]6COC(=O)C6)CC[C@]5(O)[C@@H]4CC[C@]3(O)C2)[C@H](O)[C@H](O)[C@H]1O [Dihydroouabain]	1.027 ± 0.0058	0.0138 ± 0.013	1.01 ± 0.015	0.143 ± 0.081	0.98 ± 0.017	0.00677 ± 0.002
C[C@@H]1O[C@@H](O[C@H]2C[C@@H](O)[C@]3(CO)[C@H]4[C@H](O)C[C@]5(C)[C@@H](C6=CC(=O)OC6)CC[C@]5(O)[C@@H]4CC[C@]3(O)C2)[C@H](O)[C@H](O)[C@H]1O [Ouabain]	0.00947 ± 0.006	0.00628 ± 0.0019	0.0931 ± 0.013	0.07 ± 0.028	0.00711 ± 0.0021	0.00424 ± 0.002
NC(CCP(=O)(O)O)C(=O)O (racemic) [(±)-2-Amino-4-phosphonobutyric acid]	0.9883 ± 0.0042	0.998 ± 0.0017	1.01 ± 0.014	1 ± 0.042	0.9923 ± 0.0071	0.9973 ± 0.0025
N[C@H](C(=O)O)c1cc(O)no1 (racemic) [(±)-Ibotenic acid]	1.002 ± 0.0072	1 ± 0.032	0.991 ± 0.024	1.04 ± 0.096	0.9837 ± 0.0055	0.987 ± 0.012
Oc1cc2c(cc1O)[C@H]1c3ccccc3CN[C@@H]1CC2 (racemic) [Dihydrexidine hydrochloride]	1.002 ± 0.0068	0.995 ± 0.005	1.002 ± 0.0076	0.994 ± 0.018	0.9917 ± 0.0059	0.9897 ± 0.0031
CS(=N)(=O)CC[C@H](N)C(=O)O (stereo partly drawn) [L-Methionine sulfoximine]	1.003 ± 0.0058	1.01 ± 0.024	0.998 ± 0.01	0.948 ± 0.093	0.9987 ± 0.0023	1 ± 0.013
NC(Cn1oc(=O)[nH]c1=O)C(=O)O (single isomer, unassigned; (+)) [(+)-Quisqualic acid]	1.01 ± 0.01	0.973 ± 0.028	1.01 ± 0.031	1.01 ± 0.021	1.01 ± 0.012	1.005 ± 0.0087
